From PubChem BioAssay (EPA / NIEHS)
Where a structure was tested more than once in an assay, its records may differ in their call. The source made the active and inactive calls. Rule for the calls: active = hit-call score of the fitted dose curve at least 0.9, where 1 is the maximum; inactive = score below 0.9.

Tests used:
[1] = ATG_GLI_CIS: Attagene CIS-FACTORIAL HepG2 Assay for human Zinc Finger Protein GLI1 (AID 2282945); settings: HepG2, Attagene cis-factorial reporter mRNA, GLI element; actives raise or lower the signal
Method in brief: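 HepG2 cells transiently transfected with cis-promoter multiplexed reporter units report endogenous transcription factor activity. After 24 h chemical exposure, reporter mRNA was quantified by RT-PCR, 6-FAM labelling, HpaI digestion and capillary electrophoresis, with bidirectional fitting against DMSO.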

[2] = target: Bile acid receptor (Homo sapiens) (UniProt Q96RI1); experiment: ATG_IR1_CIS: Attagene CIS-FACTORIAL HepG2 Assay for human Nuclear Receptor Subfamily 1 Group H Member 4 (NR1H4), IR1 submotif (AID 2282946); settings: IR1 reporter transcription, actives raise or lower the signal
Chain of Bile acid receptor (Homo sapiens) (Q96RI1 whole entry, looked up): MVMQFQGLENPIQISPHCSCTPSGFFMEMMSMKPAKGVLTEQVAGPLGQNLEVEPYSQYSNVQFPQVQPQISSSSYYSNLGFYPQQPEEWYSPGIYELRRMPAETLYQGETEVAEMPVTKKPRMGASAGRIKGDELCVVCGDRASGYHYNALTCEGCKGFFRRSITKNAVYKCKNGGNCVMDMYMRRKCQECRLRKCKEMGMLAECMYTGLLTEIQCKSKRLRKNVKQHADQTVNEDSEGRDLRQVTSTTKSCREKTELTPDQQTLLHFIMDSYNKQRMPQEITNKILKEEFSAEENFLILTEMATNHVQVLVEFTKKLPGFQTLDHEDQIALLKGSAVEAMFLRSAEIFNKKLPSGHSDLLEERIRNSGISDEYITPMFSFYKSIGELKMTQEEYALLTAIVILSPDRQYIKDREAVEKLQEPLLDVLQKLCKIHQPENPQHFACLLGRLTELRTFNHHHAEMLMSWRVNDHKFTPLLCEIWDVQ
Method in brief: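 Transient MRTU transfection, HepG2; 24 h dosing; RNA → RT-PCR → 6-FAM primer extension → HpaI digest → capillary electrophoresis fluorescence. Gain/loss of signal fitted relative to DMSO.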

[3] = ATG_GRE_CIS: Attagene CIS-FACTORIAL HepG2 Assay for human Glucocorticoid Response Elements (GRE) (AID 2282947); settings: HepG2 GRE cis-reporter, Attagene multiplex mRNA; actives raise or lower the signal
Method in brief: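 HepG2 cells transiently transfected with multiple cis-promoter reporter units measure endogenous TF activity; 24 h compound exposure. Reporter mRNA quantified by RT-PCR, FAM labelling, HpaI digestion and capillary electrophoresis; bidirectional fit vs DMSO baseline.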

[4] = ATG_ISRE_CIS: Attagene CIS-FACTORIAL HepG2 Assay for human Interferon Regulatory Factor 1 (IRF1) binding to an Interferon-Stimulated Response Element (ISRE) (AID 2282948); settings: HepG2 ISRE cis-reporter (Attagene), mRNA transcription readout; actives raise or lower the signal
Method in brief: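 Cell-based cis-reporter assay; HepG2; 24 h exposure; reporter mRNA by RT-PCR plus capillary electrophoresis fluorescence; activity in either direction scored relative to DMSO.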

[5] = ATG_M_32_CIS: Attagene CIS-FACTORIAL HepG2 Assay for M32 Transcription Factor (Internal Marker) (AID 2282949); settings: HepG2 Attagene cis-factorial M32 reporter, mRNA; actives raise or lower the signal;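 note: background control marker of the multiplexed CIS panel rather than a real target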
Method in brief: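 Internal background marker read-out: RT-PCR/capillary electrophoresis fluorescence of reporter transcripts from transiently transfected HepG2 cells after 24 h chemical exposure. Activity fitted bidirectionally relative to DMSO negative control.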

[6] = ATG_M_06_CIS: Attagene CIS-FACTORIAL HepG2 Assay for M06 Transcription Factor (Internal Marker) (AID 2282950); settings: HepG2 Attagene CIS-FACTORIAL M06 internal marker reporter; actives raise or lower the signal
Method in brief: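 Measured 24 h post-dosing in transiently transfected HepG2 cells, this internal-marker endpoint reports reporter mRNA via RT-PCR with fluorescent primer extension and capillary electrophoresis. DMSO served as negative control and baseline for bidirectional fitting.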

[7] = target: Hypoxia-inducible factor 1-alpha (Homo sapiens) (UniProt Q16665); experiment: ATG_HIF1a_CIS: Attagene CIS-FACTORIAL HepG2 Assay for human Hypoxia Inducible Factor 1 (HIF1A) (AID 2282951); settings: HepG2 Attagene cis-factorial HIF1a reporter transcription; actives raise or lower the signal
Chain of Hypoxia-inducible factor 1-alpha (Homo sapiens) (Q16665 whole entry, looked up): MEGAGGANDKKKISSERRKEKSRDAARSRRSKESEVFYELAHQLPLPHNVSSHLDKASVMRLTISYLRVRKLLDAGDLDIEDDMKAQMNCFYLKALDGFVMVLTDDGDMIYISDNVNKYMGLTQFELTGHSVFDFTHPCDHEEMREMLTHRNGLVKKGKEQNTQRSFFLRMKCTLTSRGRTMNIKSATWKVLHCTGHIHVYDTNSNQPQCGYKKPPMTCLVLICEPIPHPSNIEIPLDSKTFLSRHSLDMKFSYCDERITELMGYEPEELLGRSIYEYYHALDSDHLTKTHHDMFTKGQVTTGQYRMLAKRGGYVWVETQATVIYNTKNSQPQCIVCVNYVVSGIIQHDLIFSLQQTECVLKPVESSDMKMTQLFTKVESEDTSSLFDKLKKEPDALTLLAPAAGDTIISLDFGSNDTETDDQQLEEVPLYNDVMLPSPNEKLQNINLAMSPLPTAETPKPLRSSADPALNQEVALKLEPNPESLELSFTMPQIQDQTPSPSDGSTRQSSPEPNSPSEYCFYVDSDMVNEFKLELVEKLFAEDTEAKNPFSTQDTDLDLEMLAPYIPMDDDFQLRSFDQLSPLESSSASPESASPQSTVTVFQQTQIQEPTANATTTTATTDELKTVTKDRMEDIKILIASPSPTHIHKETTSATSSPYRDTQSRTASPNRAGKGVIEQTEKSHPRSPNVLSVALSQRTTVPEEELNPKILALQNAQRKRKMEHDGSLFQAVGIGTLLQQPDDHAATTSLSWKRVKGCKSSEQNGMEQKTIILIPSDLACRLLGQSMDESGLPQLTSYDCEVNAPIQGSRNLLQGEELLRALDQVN
Method in brief: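 Cis-element reporter constructs were transiently transfected into HepG2 cells, which were treated for 24 h; reporter RNA was reverse-transcribed, amplified, labelled and resolved by capillary electrophoresis.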

[8] = target: Heat shock factor protein 1 (Homo sapiens) (UniProt Q00613); experiment: ATG_HSE_CIS: Attagene CIS-FACTORIAL HepG2 Assay for human Heat Shock Transcription Factor 1 (HSE) (AID 2282953); settings: HepG2 HSE cis-reporter, Attagene RNA transcription; actives raise or lower the signal
Chain of Heat shock factor protein 1 (Homo sapiens) (Q00613 whole entry, looked up): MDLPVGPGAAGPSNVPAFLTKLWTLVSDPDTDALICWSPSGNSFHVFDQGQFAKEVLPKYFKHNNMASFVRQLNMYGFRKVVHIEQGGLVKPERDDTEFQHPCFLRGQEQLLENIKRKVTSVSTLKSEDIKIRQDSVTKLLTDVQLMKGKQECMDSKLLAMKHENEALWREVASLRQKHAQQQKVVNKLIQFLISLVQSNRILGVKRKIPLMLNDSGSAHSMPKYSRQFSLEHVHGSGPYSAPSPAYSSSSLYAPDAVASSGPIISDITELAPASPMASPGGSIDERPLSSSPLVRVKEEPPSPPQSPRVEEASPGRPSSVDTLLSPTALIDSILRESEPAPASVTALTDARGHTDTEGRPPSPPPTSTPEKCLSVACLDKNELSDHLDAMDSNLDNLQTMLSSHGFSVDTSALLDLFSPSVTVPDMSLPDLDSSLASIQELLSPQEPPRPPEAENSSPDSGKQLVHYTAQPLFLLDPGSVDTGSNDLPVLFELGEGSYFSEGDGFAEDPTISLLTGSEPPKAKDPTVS
Method in brief: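 Reporter mRNA induction in HepG2 is measured 24 h after dosing, using transiently transfected multiplexed cis-regulated reporter units. Signal comes from capillary electrophoresis of labelled RT-PCR products, with DMSO as negative control.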

[9] = ATG_PBREM_CIS: Attagene CIS-FACTORIAL HepG2 Assay for human Phenobarbital-responsive Enhancer Module (PBREM) (AID 2282955); settings: HepG2 PBREM cis-reporter, Attagene multiplexed transcription; actives raise or lower the signal
Method in brief: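 Multiplexed cis-reporter readout in human hepatoma HepG2 cells; PBREM-regulated transcript quantified after 24 h exposure by fluorescent RT-PCR fragment analysis. Signal changes up or down fitted relative to DMSO.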

[10] = target: Paired box protein Pax-6 (Homo sapiens) (UniProt P26367); experiment: ATG_Pax6_CIS: Attagene CIS-FACTORIAL HepG2 Assay for human Paired Box 6 (PAX6) (AID 2282956); settings: HepG2 CIS-FACTORIAL PAX6 reporter transcription, RNA readout; actives raise or lower the signal
Chain of Paired box protein Pax-6 (Homo sapiens) (P26367 whole entry, looked up): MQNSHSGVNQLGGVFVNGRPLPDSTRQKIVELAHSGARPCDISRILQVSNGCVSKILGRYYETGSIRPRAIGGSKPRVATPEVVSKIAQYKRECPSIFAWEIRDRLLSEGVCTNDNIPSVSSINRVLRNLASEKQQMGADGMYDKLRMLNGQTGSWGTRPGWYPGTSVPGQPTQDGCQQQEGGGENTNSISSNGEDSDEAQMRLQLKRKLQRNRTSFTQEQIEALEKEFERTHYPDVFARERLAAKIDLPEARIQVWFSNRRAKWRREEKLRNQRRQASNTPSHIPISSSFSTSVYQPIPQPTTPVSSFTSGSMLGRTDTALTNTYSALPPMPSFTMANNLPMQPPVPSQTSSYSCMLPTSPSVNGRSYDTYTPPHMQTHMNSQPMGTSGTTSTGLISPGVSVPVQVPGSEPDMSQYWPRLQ
Method in brief: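 Multiplexed cis-reporter HepG2 system; 24 h treatment; reporter mRNA read by RT-PCR/CE fluorescence; bidirectional fit vs DMSO.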

[11] = ATG_PXRE_CIS: Attagene CIS-FACTORIAL HepG2 Assay for human Pregnane X Receptor Element (PXRE) (AID 2282957); settings: HepG2 Attagene CIS-FACTORIAL PXRE reporter, mRNA; actives raise or lower the signal
Method in brief: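 Cis-element reporter mRNA in human hepatoma HepG2 cells is measured 24 h post-dosing by RT-PCR, primer-extension labeling and capillary electrophoresis; gain or loss of signal is fitted relative to DMSO.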

[12] = ATG_RORE_CIS: Attagene CIS-FACTORIAL HepG2 Assay for human RAR-related Orphan Receptor Element (RORE) (AID 2282959); settings: HepG2 Attagene cis-factorial RORE reporter, mRNA; actives raise or lower the signal
Method in brief: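 Transfect HepG2 with MRTUs; treat 24 h; extract RNA; RT with oligo(dT); PCR with reporter-specific primers; 6-FAM primer extension; HpaI digest 2 h at 37 C; capillary electrophoresis. Fit vs DMSO, bidirectional.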

[13] = ATG_Sox_CIS: Attagene CIS-FACTORIAL HepG2 Assay for human SRY-box transcription factor (SOX) (AID 2282960); settings: HepG2 Attagene cis-factorial SOX reporter, mRNA; actives raise or lower the signal
Method in brief: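 Fluorescence-labelled cDNA fragments from reporter transcripts, sized by CE, give the signal. Cells: HepG2, transiently transfected with cis-regulated reporter units. Exposure 24 h; DMSO negative control; bidirectional curve fitting.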

[14] = target: Transcription factor Sp1 (Homo sapiens) (UniProt P08047); experiment: ATG_Sp1_CIS: Attagene CIS-FACTORIAL HepG2 Assay for human Specificity Protein 1 (Sp1) (AID 2282961); settings: HepG2 Sp1 cis-reporter transcription, actives raise or lower the signal
Chain of Transcription factor Sp1 (Homo sapiens) (P08047 whole entry, looked up): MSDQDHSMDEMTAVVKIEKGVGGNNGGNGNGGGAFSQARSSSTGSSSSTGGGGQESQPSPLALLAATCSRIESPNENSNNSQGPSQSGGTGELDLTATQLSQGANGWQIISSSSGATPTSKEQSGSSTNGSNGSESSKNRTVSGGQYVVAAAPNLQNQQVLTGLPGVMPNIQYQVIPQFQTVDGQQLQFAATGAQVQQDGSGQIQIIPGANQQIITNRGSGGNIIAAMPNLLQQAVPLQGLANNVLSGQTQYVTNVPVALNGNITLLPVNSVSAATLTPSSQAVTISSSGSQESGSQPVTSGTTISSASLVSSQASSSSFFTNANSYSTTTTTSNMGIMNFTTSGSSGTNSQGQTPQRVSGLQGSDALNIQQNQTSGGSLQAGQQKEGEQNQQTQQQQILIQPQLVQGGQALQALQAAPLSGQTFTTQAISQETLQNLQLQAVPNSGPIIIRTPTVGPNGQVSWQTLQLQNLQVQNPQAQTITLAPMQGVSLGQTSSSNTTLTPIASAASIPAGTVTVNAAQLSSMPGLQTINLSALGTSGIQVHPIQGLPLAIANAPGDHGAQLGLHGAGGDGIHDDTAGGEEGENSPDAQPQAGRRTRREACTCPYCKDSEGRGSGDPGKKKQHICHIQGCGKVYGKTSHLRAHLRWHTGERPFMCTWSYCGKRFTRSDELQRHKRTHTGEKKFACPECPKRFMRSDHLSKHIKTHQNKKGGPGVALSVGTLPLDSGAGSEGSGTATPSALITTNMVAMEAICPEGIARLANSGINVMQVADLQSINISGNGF
Method in brief: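 Chemicals are dosed onto HepG2 cells transfected with multiple cis-promoter reporter constructs, and after 24 h reporter RNA is reverse-transcribed, PCR-amplified and resolved by capillary electrophoresis for fluorescence quantitation; activity is scored up or down against DMSO.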

[15] = ATG_SREBP_CIS: Attagene CIS-FACTORIAL HepG2 Assay for human Sterol Regulatory Element Binding (SREBP) (AID 2282962); settings: HepG2 Attagene cis-factorial SREBP reporter, mRNA; actives raise or lower the signal
Method in brief: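 mRNA induction of transfected cis-promoter reporters in HepG2 cells, 24 h post-dose. Detection: RT-PCR with 6-FAM-labelled products, HpaI digest, capillary electrophoresis. DMSO served as negative control and baseline.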

[16] = target: Signal transducer and activator of transcription 3 (Homo sapiens) (UniProt P40763); experiment: ATG_STAT3_CIS: Attagene CIS-FACTORIAL HepG2 Assay for human Signal Transducer and Activator of Transcription 3 (STAT3) (AID 2282963); settings: HepG2, Attagene cis-factorial STAT3 reporter transcription; actives raise or lower the signal
Chain of Signal transducer and activator of transcription 3 (Homo sapiens) (P40763 whole entry, looked up): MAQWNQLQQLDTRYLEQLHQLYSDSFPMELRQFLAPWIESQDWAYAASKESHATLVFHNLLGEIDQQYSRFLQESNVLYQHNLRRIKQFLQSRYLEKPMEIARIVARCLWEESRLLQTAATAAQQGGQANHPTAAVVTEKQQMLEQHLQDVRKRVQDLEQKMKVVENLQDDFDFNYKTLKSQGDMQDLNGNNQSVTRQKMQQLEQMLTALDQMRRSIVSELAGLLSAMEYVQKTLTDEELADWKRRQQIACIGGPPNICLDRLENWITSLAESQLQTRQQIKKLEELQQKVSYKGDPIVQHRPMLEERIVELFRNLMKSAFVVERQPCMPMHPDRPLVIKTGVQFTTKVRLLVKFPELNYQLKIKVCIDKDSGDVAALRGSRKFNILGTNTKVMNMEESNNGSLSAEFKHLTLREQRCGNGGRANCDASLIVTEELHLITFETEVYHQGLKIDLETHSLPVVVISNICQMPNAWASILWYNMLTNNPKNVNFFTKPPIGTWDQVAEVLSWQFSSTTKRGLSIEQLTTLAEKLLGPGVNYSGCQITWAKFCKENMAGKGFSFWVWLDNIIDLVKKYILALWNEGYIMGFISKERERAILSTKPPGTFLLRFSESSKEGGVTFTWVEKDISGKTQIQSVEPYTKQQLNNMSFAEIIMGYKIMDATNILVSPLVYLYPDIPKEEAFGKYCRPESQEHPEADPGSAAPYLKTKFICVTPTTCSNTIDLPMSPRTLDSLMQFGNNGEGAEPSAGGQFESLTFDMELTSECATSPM
Method in brief: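 HepG2 cells transiently transfected with cis-element-driven multiple reporter transcription units; after 24 h chemical exposure, reporter mRNA measured by RT-PCR, 6-FAM primer-extension labelling, HpaI digestion and capillary electrophoresis. Bidirectional fitting versus DMSO baseline.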

[17] = ATG_TA_CIS: Attagene CIS-FACTORIAL HepG2 Assay for human TA Basal Promoter (AID 2282964); settings: HepG2 Attagene CIS-factorial TA basal promoter reporter; actives raise or lower the signal
Method in brief: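 Cis-factorial format in HepG2: reporters report endogenous factors, not chimeric Gal4 fusions. After 24 h treatment, reporter transcripts were measured by RT-PCR-capillary electrophoresis fluorescence, analysed bidirectionally versus DMSO.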

[18] = ATG_PPRE_CIS: Attagene CIS-FACTORIAL HepG2 Assay for human Peroxisome Proliferator-activated Response Element (PPRE) (AID 2282958); settings: HepG2 PPRE cis-element reporter, Attagene transcription factor profiling; actives raise or lower the signal
Method in brief: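 DMSO served as negative control and baseline for bidirectional curve fitting. Signal came from PPRE-regulated reporter mRNA in HepG2 cells, measured 24 h post-dosing by RT-PCR, 6-FAM primer extension and capillary electrophoresis.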

[19] = target: Hepatocyte nuclear factor 6 (Homo sapiens) (UniProt Q9UBC0); experiment: ATG_HNF6_CIS: Attagene CIS-FACTORIAL HepG2 Assay for human Hepatocyte Nuclear Factor 6 (HNF6) (AID 2282952); settings: HepG2 Attagene cis-factorial HNF6 reporter transcription; actives raise or lower the signal
Chain of Hepatocyte nuclear factor 6 (Homo sapiens) (Q9UBC0 whole entry, looked up): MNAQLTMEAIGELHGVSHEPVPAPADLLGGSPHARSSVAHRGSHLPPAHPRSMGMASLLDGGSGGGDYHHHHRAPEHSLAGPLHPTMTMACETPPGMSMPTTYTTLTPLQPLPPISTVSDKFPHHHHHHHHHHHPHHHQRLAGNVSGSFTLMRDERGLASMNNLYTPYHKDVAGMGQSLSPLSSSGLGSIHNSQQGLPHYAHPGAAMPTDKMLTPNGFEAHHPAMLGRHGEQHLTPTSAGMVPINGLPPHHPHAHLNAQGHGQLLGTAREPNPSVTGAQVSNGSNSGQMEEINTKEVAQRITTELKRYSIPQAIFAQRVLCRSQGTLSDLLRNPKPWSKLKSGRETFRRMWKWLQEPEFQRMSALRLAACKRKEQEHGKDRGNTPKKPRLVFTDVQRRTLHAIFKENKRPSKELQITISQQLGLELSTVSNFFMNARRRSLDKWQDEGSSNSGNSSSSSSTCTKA
Method in brief: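 Transiently transfected HepG2 cells expressing cis-regulated reporter transcription units were exposed to chemical for 24 h in a 24-well format. Reporter transcript abundance was determined by fluorescence capillary electrophoresis.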

[20] = ATG_MRE_CIS: Attagene CIS-FACTORIAL HepG2 Assay for human Metal Responsive Element (MRE) (AID 2282954); settings: HepG2 MRE cis-reporter transcription, Attagene multiplex; actives raise or lower the signal
Method in brief: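 HepG2 cells transiently transfected with multiple cis-element reporter units measure endogenous MTF1-driven transcription. After 24 h compound exposure, reporter mRNA is quantified by RT-PCR with 6-FAM labelling, HpaI digestion and capillary electrophoresis; bidirectional fits versus DMSO.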

Measured: AC50

CCCCCCC(=O)O
inactive: [1] | [2] | [3] | [4] | [5] | [6] | [7] | [8] | [9] | [10] | [11] | [12] | [13] | [14] | [15] | [16] | [17]
active: [11] 53.4 µM

CC[C@H](C)[C@@H](C(=O)O)n1sc2ccccc2c1=O
not listed: [19] | [20]
inactive: all other assays above

Cc1cc(C)c(O)c(C)c1
not listed: [19] | [20]
inactive: all other assays above

NC(=O)N(O)[C@@H]1C=C[C@H](Oc2cccc(Oc3ccc(F)cc3)c2)C1
active: [8] 52.8 µM | [10] 33 µM | [11] 12.9 µM | [12] 18.2 µM | [15] 18.3 µM
not listed: [9] | [19] | [20]
inactive: all other assays above

O=[N+]([O-])c1ccc(O)cc1
inactive: [1] | [4] | [5] | [6] | [7] | [19] | [8] | [9] | [10] | [11] | [18] | [13] | [14] | [15] | [16] | [17]
active: [7] 151 µM

COc1cc(CCC(=O)CC(=O)CCc2ccc(O)c(OC)c2)ccc1O
active: [11] 8.44 µM
not listed: [19] | [20]
inactive: all other assays above

O=C(OCCOCCOC(=O)c1ccccc1)c1ccccc1
not listed: [19] | [20]
inactive: all other assays above

CCC(C)(C)C1CCC(O)CC1 (stereo not given)
active: [11] 21.9 µM [middle of 4 runs]
not listed: [2] | [3] | [12] | [20]
inactive: all other assays above

CCCCCCCC(=O)O
not listed: [2] | [18] | [19]
inactive: all other assays above

C#C[C@]1(O)CC[C@H]2[C@@H]3CCC4=CC(=O)CC[C@@H]4[C@H]3CC[C@@]21C
active: [11] 26.9 µM [middle of 4 runs]
not listed: [2] | [7] | [19] | [20]
inactive: all other assays above

CCCCC(CC)COC(=O)CCCCC(=O)OCC(CC)CCCC (stereo not given)
not listed: [19]
inactive: all other assays above

COc1ccc([N+](=O)[O-])cc1N
not listed: [19] | [20]
inactive: all other assays above

C[C@@H]1C[C@H]2[C@@H]3CCC4=CC(=O)C=C[C@]4(C)[C@@]3(F)[C@@H](O)C[C@]2(C)[C@@]1(O)C(=O)COP(=O)(O)O
inactive: [1] | [4] | [5] | [6] | [7] | [8] | [10] | [11] | [18] | [12] | [13] | [14] | [15] | [16] | [17]
active: [3] 77.6 nM [middle of 4 runs] | [11] 25.9 µM

CCCCCCCCOC(=O)CCCCCCCCC(=O)OCCCCCCCC
not listed: [19] | [20]
inactive: all other assays above
